{
  "source": "PubChem BioAssay AID588342",
  "about": "(National Center for Advancing Translational Sciences (NCATS), 2011)",
  "note": "Hit rate of the full screen: of about 360,000 compounds, about 25,000 (6.9%) were called active. Roughly 9% stayed inconclusive and do not appear here. The call rests on the fitted dose curve; in most records, active means well fitted inhibition curve with a large enough effect; inconclusive means small, poorly fitted or top-dose-only effect; inactive means flat fitted curve, though single readings scatter. The full list was thinned out, with actives kept by preference. Potency means the concentration at half of the fitted maximal effect.",
  "data": [
    {"molecular_target": "Luciferin 4-monooxygenase (Photinus pyralis) (UniProt P08659)", "sequence (P08659 whole entry, looked up)": "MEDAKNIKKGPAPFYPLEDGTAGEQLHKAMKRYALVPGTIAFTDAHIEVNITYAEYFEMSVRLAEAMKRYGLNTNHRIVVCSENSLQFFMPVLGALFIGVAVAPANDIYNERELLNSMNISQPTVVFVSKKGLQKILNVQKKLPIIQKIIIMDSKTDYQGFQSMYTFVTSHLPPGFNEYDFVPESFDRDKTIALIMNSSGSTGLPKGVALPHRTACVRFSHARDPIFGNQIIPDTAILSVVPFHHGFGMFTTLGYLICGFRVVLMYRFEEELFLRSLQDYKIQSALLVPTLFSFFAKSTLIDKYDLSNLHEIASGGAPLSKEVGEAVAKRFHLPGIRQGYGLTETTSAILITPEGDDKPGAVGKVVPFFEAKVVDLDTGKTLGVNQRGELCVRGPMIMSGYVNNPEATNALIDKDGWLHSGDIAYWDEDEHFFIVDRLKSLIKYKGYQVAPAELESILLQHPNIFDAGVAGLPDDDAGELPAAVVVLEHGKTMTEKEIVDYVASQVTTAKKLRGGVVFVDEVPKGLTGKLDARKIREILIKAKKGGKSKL", "experiment": "qHTS profiling assay for firefly luciferase inhibitor/activator using purifed enzyme and Km concentrations of substrates (counterscreen for miR-21 project); further: nearly all actives have a fitted effect of over 55% in size;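 on activity change, negative = inhibition: plate controls were vehicle for no effect and reference inhibitor for full effect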", "conditions": "purified FLuc, luminescence inhibition; series mostly up to 57.5 µM; activity change, negative = inhibition: at the top concentration", "procedure,_shortened": "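Purified P. pyralis luciferase, 10 nM final, with Km-level 10 uM D-luciferin and 10 uM ATP in 50 mM Tris acetate pH 7.5, 10 mM Mg acetate, 0.01% Tween-20, 0.05% BSA; 6-point qHTS titration about 60 µM downward; luminescence read.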", "values": [
      {"smiles": "Cc1nn(-c2ccccc2)c(C)c1NC(=O)COC(=O)Cc1ccccc1", "activity change, negative = inhibition": "3.9% (inactive)"},
      {"smiles": "c1cc2c(cc1CCNC1CCCCCC1)OCO2", "activity change, negative = inhibition": "4.17% (inactive)"},
      {"smiles": "O=C1C2(Cl)C3(Cl)C4(Cl)C(Cl)(Cl)C5(Cl)C3(Cl)C1(Cl)C5(Cl)C24Cl", "note": "(stereo not drawn)", "activity change, negative = inhibition": "3.33% (inactive)"},
      {"smiles": "Cc1nc2ccccn2c1P(=S)(N1CCCCC1)N1CCCCC1", "activity change, negative = inhibition": "6.82% (inactive)"},
      {"smiles": "COC(=O)C1=C(c2ccc(C(C)=O)cc2)C[C@@H]2CC[C@H]1N2C(=O)NCCNC(C)=O", "activity change, negative = inhibition": "2.93% (inactive)"},
      {"smiles": "Cc1cc(/C=C2/C(=O)NC(=O)N(Cc3ccco3)C2=O)c(C)n1-c1ccc(C(=O)O)cc1", "activity change, negative = inhibition": "-2.68% (inactive)"},
      {"smiles": "COC(=O)C1=C(c2cccc(OCc3ccccc3)c2)C[C@@H]2CC[C@H]1N2C(=O)NNCc1ccccc1", "activity change, negative = inhibition": "-1.66% (inactive)"},
      {"smiles": "Cc1ccc(-n2c(/C=C/c3cccc(C(F)(F)F)c3)nc3ccccc3c2=O)cc1", "activity change, negative = inhibition": "2.96% (inactive)"},
      {"smiles": "CC(C)c1ccc(OCC(=O)N2CCCN(C)CC2)cc1", "activity change, negative = inhibition": "-16.6% (inactive)"},
      {"smiles": "O=C1NC(=O)N(CCc2ccc(F)cc2)C(=O)/C1=C/C=C/c1ccccc1", "activity change, negative = inhibition": "-1.25% (inactive)"},
      {"smiles": "COc1ccc(NC(=O)Nc2cccc3cccnc23)cc1", "Potency": "1.9 µM (active)"},
      {"smiles": "CCOC(=O)C1=C(C)OC(N)=C(C(=O)OC)C12C(=O)Nc1ccc(Br)cc12", "note": "(stereo not drawn)", "activity change, negative = inhibition": "7.3% (inactive)"},
      {"smiles": "C[C@@]1([C@@H](NP(=O)(c2ccccc2)c2ccccc2)c2ccccc2)C[C@H]1CCO", "activity change, negative = inhibition": "-16.7% (inactive)"},
      {"smiles": "Cc1ccc(Cn2nnnc2CN2CCC(n3nnc4ccccc43)CC2)cc1", "activity change, negative = inhibition": "0.191% (inactive)"},
      {"smiles": "O=C(O)c1ccccc1NC(=O)C1C2CCC(O2)C1C(=O)O", "note": "(stereo not drawn)", "activity change, negative = inhibition": "-1.49% (inactive)"},
      {"smiles": "O=[N+]([O-])c1cnc2ccc3ccccc3c2c1", "activity change, negative = inhibition": "-4.49% (inactive)"},
      {"smiles": "C=CCN(CC=C)C(=O)Nc1ccc(OCC)cc1", "activity change, negative = inhibition": "-16.5% (inactive)"},
      {"smiles": "COC(=O)C1=C(c2ccc(F)cc2OCc2ccccc2)C[C@@H]2CC[C@H]1N2C(=O)NCc1ccc2[nH]ccc2c1", "activity change, negative = inhibition": "-0.247% (inactive)"},
      {"smiles": "CCN(CC)P(=O)(Oc1cccc(C)c1)N(CC)CC", "activity change, negative = inhibition": "2.83% (inactive)"},
      {"smiles": "Cn1c(O)c(C=Nc2ccc3c(c2)CCC3)c(=O)n(C)c1=O", "Potency": "3.38 µM (active)"},
      {"smiles": "O=C(OCC(=O)c1cccs1)C1=COCCO1", "Potency": "23.9 µM (active)"},
      {"smiles": "O=C1NC(=O)N(c2ccc(F)cc2)C(=O)/C1=C/c1ccc2c(c1)CCCN2Cc1ccccc1", "activity change, negative = inhibition": "-11.8% (inactive)"},
      {"smiles": "CC(C)c1c(CN(C)C(C)Cc2ccccc2)n(C)n(-c2ccccc2)c1=O", "note": "(stereo not drawn)", "activity change, negative = inhibition": "-1.08% (inactive)"},
      {"smiles": "COc1cccc(-c2nc3ccc(N4CCN(C)CC4)cc3[nH]2)c1", "Potency": "0.269 µM (active)"},
      {"smiles": "CC(=O)Cc1ccc(OC(C)C)cc1", "activity change, negative = inhibition": "4.48% (inactive)"},
      {"smiles": "Cc1cccc(Cn2cccc(C(=O)Nc3ccc4c(c3)OCCO4)c2=O)c1", "Potency": "15.1 µM (active)"},
      {"smiles": "COCCNC(=O)CN1C2CCC1CC(O)(c1cccnc1)C2", "note": "(stereo not drawn)", "activity change, negative = inhibition": "0.105% (inactive)"},
      {"smiles": "Cc1ccc(NC(=O)N(Cc2ccc3c(c2)OCO3)C2CCN(Cc3ccccc3)CC2)cc1F", "activity change, negative = inhibition": "1.32% (inactive)"}
    ]}
  ]
}
